# From the supplement of paper PMC4466140
# Molecular target: AgAbp1
# Test: SPOT peptide array binding signal intensity (averaged, normalized) (arbitrary units (background-subtracted, floor 0; scale differs between SH3 domains)); higher = stronger binding of the SH3 domain to the peptide
# In short: (§1)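 Binding signal refers to normalized, background-subtracted spot intensity averaged over replicates, expressed in arbitrary units that differ between domains. GST-fused SH3 domains from four yeast species were incubated at 10 μg/ml overnight at 4°C on cellulose membranes of synthetic 15-mer peptides with cysteines replaced by serines. Bound protein was detected with anti-GST antibody, an HRP anti-mouse secondary and luminol, and quantified with Genespotter.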
row,Binder,SPOT peptide array binding signal intensity
1,GKKVRPLLVLLLSRA,≤ 0

# Molecular target: AgBbc1
# Test: as above
# In short: as §1
row,Binder,SPOT peptide array binding signal intensity
1,GKKVRPLLVLLLSRA,≤ 0

# Molecular target: AgBem1-D1
# Test: as above
# In short: as §1
row,Binder,SPOT peptide array binding signal intensity
1,GKKVRPLLVLLLSRA,≤ 0

# Molecular target: AgBzz1-D1
# Test: as above
# In short: as §1
row,Binder,SPOT peptide array binding signal intensity
1,GKKVRPLLVLLLSRA,23.5

# Molecular target: AgBzz1-D2
# Test: as above
# In short: as §1
row,Binder,SPOT peptide array binding signal intensity
1,GKKVRPLLVLLLSRA,2

# Molecular target: AgCyk3
# Test: as above
# In short: as §1
row,Binder,SPOT peptide array binding signal intensity
1,GKKVRPLLVLLLSRA,5

# Molecular target: AgFus1
# Test: as above
# In short: as §1
row,Binder,SPOT peptide array binding signal intensity
1,GKKVRPLLVLLLSRA,3030

# Molecular target: AgHof1
# Test: as above
# In short: as §1
row,Binder,SPOT peptide array binding signal intensity
1,GKKVRPLLVLLLSRA,0.5

# Molecular target: AgHse1
# Test: as above
# In short: as §1
row,Binder,SPOT peptide array binding signal intensity
1,GKKVRPLLVLLLSRA,1180

# Molecular target: AgLsb1
# Test: as above
# In short: as §1
row,Binder,SPOT peptide array binding signal intensity
1,GKKVRPLLVLLLSRA,≤ 0

# Molecular target: AgLsb4
# Test: as above
# In short: as §1
row,Binder,SPOT peptide array binding signal intensity
1,GKKVRPLLVLLLSRA,702

# Molecular target: AgMyo5
# Test: as above
# In short: as §1
row,Binder,SPOT peptide array binding signal intensity
1,GKKVRPLLVLLLSRA,≤ 0

# Molecular target: AgNbp2
# Test: as above
# In short: as §1
row,Binder,SPOT peptide array binding signal intensity
1,GKKVRPLLVLLLSRA,280

# Molecular target: AgRvs167
# Test: as above
# In short: as §1
row,Binder,SPOT peptide array binding signal intensity
1,GKKVRPLLVLLLSRA,1.5

# Molecular target: AgSho1
# Test: as above
# In short: as §1
row,Binder,SPOT peptide array binding signal intensity
1,GKKVRPLLVLLLSRA,795

# Molecular target: AgSla1-D1-D2
# Test: as above
# In short: as §1
row,Binder,SPOT peptide array binding signal intensity
1,GKKVRPLLVLLLSRA,≤ 0

# Molecular target: AgSla1-D3
# Test: as above
# In short: as §1
row,Binder,SPOT peptide array binding signal intensity
1,GKKVRPLLVLLLSRA,1

# Molecular target: CaAbp1-D1
# Test: as above
# In short: as §1
row,Binder,SPOT peptide array binding signal intensity
1,GKKVRPLLVLLLSRA,208

# Molecular target: CaAbp1-D2
# Test: as above
# In short: as §1
row,Binder,SPOT peptide array binding signal intensity
1,GKKVRPLLVLLLSRA,134

# Molecular target: CaBbc1
# Test: as above
# In short: as §1
row,Binder,SPOT peptide array binding signal intensity
1,GKKVRPLLVLLLSRA,0.5

# Molecular target: CaBem1-D1
# Test: as above
# In short: as §1
row,Binder,SPOT peptide array binding signal intensity
1,GKKVRPLLVLLLSRA,≤ 0

# Molecular target: CaBzz1-D1
# Test: as above
# In short: as §1
row,Binder,SPOT peptide array binding signal intensity
1,GKKVRPLLVLLLSRA,45

# Molecular target: CaBzz1-D2
# Test: as above
# In short: as §1
row,Binder,SPOT peptide array binding signal intensity
1,GKKVRPLLVLLLSRA,8

# Molecular target: CaCyk3
# Test: as above
# In short: as §1
row,Binder,SPOT peptide array binding signal intensity
1,GKKVRPLLVLLLSRA,9

# Molecular target: CaFus1
# Test: as above
# In short: as §1
row,Binder,SPOT peptide array binding signal intensity
1,GKKVRPLLVLLLSRA,3530

# Molecular target: CaHof1
# Test: as above
# In short: as §1
row,Binder,SPOT peptide array binding signal intensity
1,GKKVRPLLVLLLSRA,1.5

# Molecular target: CaHse1
# Test: as above
# In short: as §1
row,Binder,SPOT peptide array binding signal intensity
1,GKKVRPLLVLLLSRA,120

# Molecular target: CaLsb1
# Test: as above
# In short: as §1
row,Binder,SPOT peptide array binding signal intensity
1,GKKVRPLLVLLLSRA,≤ 0

# Molecular target: CaLsb4
# Test: as above
# In short: as §1
row,Binder,SPOT peptide array binding signal intensity
1,GKKVRPLLVLLLSRA,7.5

# Molecular target: CaMyo5
# Test: as above
# In short: as §1
row,Binder,SPOT peptide array binding signal intensity
1,GKKVRPLLVLLLSRA,≤ 0

# Molecular target: CaNbp2
# Test: as above
# In short: as §1
row,Binder,SPOT peptide array binding signal intensity
1,GKKVRPLLVLLLSRA,1520

# Molecular target: CaRvs167
# Test: as above
# In short: as §1
row,Binder,SPOT peptide array binding signal intensity
1,GKKVRPLLVLLLSRA,28.3

# Molecular target: CaRvs167-3
# Test: as above
# In short: as §1
row,Binder,SPOT peptide array binding signal intensity
1,GKKVRPLLVLLLSRA,50.8

# Molecular target: CaSho1
# Test: as above
# In short: as §1
row,Binder,SPOT peptide array binding signal intensity
1,GKKVRPLLVLLLSRA,562

# Molecular target: CaSla1-D1-D2
# Test: as above
# In short: as §1
row,Binder,SPOT peptide array binding signal intensity
1,GKKVRPLLVLLLSRA,≤ 0

# Molecular target: CaSla1-D3
# Test: as above
# In short: as §1
row,Binder,SPOT peptide array binding signal intensity
1,GKKVRPLLVLLLSRA,28

# Molecular target: ScAbp1
# Test: as above
# In short: as §1
row,Binder,SPOT peptide array binding signal intensity
1,GKKVRPLLVLLLSRA,3.5

# Molecular target: ScBbc1
# Test: as above
# In short: as §1
row,Binder,SPOT peptide array binding signal intensity
1,GKKVRPLLVLLLSRA,≤ 0

# Molecular target: ScBem1-D1
# Test: as above
# In short: as §1
row,Binder,SPOT peptide array binding signal intensity
1,GKKVRPLLVLLLSRA,≤ 0

# Molecular target: ScBzz1-D1
# Test: as above
# In short: as §1
row,Binder,SPOT peptide array binding signal intensity
1,GKKVRPLLVLLLSRA,18

# Molecular target: ScBzz1-D2
# Test: as above
# In short: as §1
row,Binder,SPOT peptide array binding signal intensity
1,GKKVRPLLVLLLSRA,104

# Molecular target: ScCyk3
# Test: as above
# In short: as §1
row,Binder,SPOT peptide array binding signal intensity
1,GKKVRPLLVLLLSRA,41

# Molecular target: ScFus1
# Test: as above
# In short: as §1
row,Binder,SPOT peptide array binding signal intensity
1,GKKVRPLLVLLLSRA,1690

# Molecular target: ScHof1
# Test: as above
# In short: as §1
row,Binder,SPOT peptide array binding signal intensity
1,GKKVRPLLVLLLSRA,≤ 0

# Molecular target: ScHse1
# Test: as above
# In short: as §1
row,Binder,SPOT peptide array binding signal intensity
1,GKKVRPLLVLLLSRA,1540

# Molecular target: ScLsb1
# Test: as above
# In short: as §1
row,Binder,SPOT peptide array binding signal intensity
1,GKKVRPLLVLLLSRA,≤ 0

# Molecular target: ScLsb2
# Test: as above
# In short: as §1
row,Binder,SPOT peptide array binding signal intensity
1,GKKVRPLLVLLLSRA,≤ 0

# Molecular target: ScLsb3
# Test: as above
# In short: as §1
row,Binder,SPOT peptide array binding signal intensity
1,GKKVRPLLVLLLSRA,97

# Molecular target: ScLsb4
# Test: as above
# In short: as §1
row,Binder,SPOT peptide array binding signal intensity
1,GKKVRPLLVLLLSRA,≤ 0

# Molecular target: ScMyo3
# Test: as above
# In short: as §1
row,Binder,SPOT peptide array binding signal intensity
1,GKKVRPLLVLLLSRA,≤ 0

# Molecular target: ScMyo5
# Test: as above
# In short: as §1
row,Binder,SPOT peptide array binding signal intensity
1,GKKVRPLLVLLLSRA,≤ 0

# Molecular target: ScNbp2
# Test: as above
# In short: as §1
row,Binder,SPOT peptide array binding signal intensity
1,GKKVRPLLVLLLSRA,237

# Molecular target: ScPex13
# Test: as above
# In short: as §1
row,Binder,SPOT peptide array binding signal intensity
1,GKKVRPLLVLLLSRA,≤ 0

# Molecular target: ScRvs167
# Test: as above
# In short: as §1
row,Binder,SPOT peptide array binding signal intensity
1,GKKVRPLLVLLLSRA,9.67

# Molecular target: ScSho1
# Test: as above
# In short: as §1
row,Binder,SPOT peptide array binding signal intensity
1,GKKVRPLLVLLLSRA,1560

# Molecular target: ScSla1-D1-D2
# Test: as above
# In short: as §1
row,Binder,SPOT peptide array binding signal intensity
1,GKKVRPLLVLLLSRA,≤ 0

# Molecular target: ScSla1-D3
# Test: as above
# In short: as §1
row,Binder,SPOT peptide array binding signal intensity
1,GKKVRPLLVLLLSRA,5.5

# Molecular target: SpAbp1-D1
# Test: as above
# In short: as §1
row,Binder,SPOT peptide array binding signal intensity
1,GKKVRPLLVLLLSRA,52.5

# Molecular target: SpBbc1
# Test: as above
# In short: as §1
row,Binder,SPOT peptide array binding signal intensity
1,GKKVRPLLVLLLSRA,0.5

# Molecular target: SpBzz1-D1
# Test: as above
# In short: as §1
row,Binder,SPOT peptide array binding signal intensity
1,GKKVRPLLVLLLSRA,21.5

# Molecular target: SpBzz1-D2
# Test: as above
# In short: as §1
row,Binder,SPOT peptide array binding signal intensity
1,GKKVRPLLVLLLSRA,≤ 0

# Molecular target: SpCyk3
# Test: as above
# In short: as §1
row,Binder,SPOT peptide array binding signal intensity
1,GKKVRPLLVLLLSRA,7

# Molecular target: SpHof1
# Test: as above
# In short: as §1
row,Binder,SPOT peptide array binding signal intensity
1,GKKVRPLLVLLLSRA,157

# Molecular target: SpHof1-2
# Test: as above
# In short: as §1
row,Binder,SPOT peptide array binding signal intensity
1,GKKVRPLLVLLLSRA,27.8

# Molecular target: SpHof1-3
# Test: as above
# In short: as §1
row,Binder,SPOT peptide array binding signal intensity
1,GKKVRPLLVLLLSRA,758

# Molecular target: SpHse1
# Test: as above
# In short: as §1
row,Binder,SPOT peptide array binding signal intensity
1,GKKVRPLLVLLLSRA,1200

# Molecular target: SpLsb1
# Test: as above
# In short: as §1
row,Binder,SPOT peptide array binding signal intensity
1,GKKVRPLLVLLLSRA,≤ 0

# Molecular target: SpLsb4
# Test: as above
# In short: as §1
row,Binder,SPOT peptide array binding signal intensity
1,GKKVRPLLVLLLSRA,41

# Molecular target: SpMyo1
# Test: as above
# In short: as §1
row,Binder,SPOT peptide array binding signal intensity
1,GKKVRPLLVLLLSRA,3.75

# Molecular target: SpNbp2
# Test: as above
# In short: as §1
row,Binder,SPOT peptide array binding signal intensity
1,GKKVRPLLVLLLSRA,1290

# Molecular target: SpPex13
# Test: as above
# In short: as §1
row,Binder,SPOT peptide array binding signal intensity
1,GKKVRPLLVLLLSRA,3

# Molecular target: SpRvs167
# Test: as above
# In short: as §1
row,Binder,SPOT peptide array binding signal intensity
1,GKKVRPLLVLLLSRA,6.83

# Molecular target: SpSla1-D1-D2
# Test: as above
# In short: as §1
row,Binder,SPOT peptide array binding signal intensity
1,GKKVRPLLVLLLSRA,1

# Molecular target: SpSla1-D3
# Test: as above
# In short: as §1
row,Binder,SPOT peptide array binding signal intensity
1,GKKVRPLLVLLLSRA,≤ 0
